Experiment [1] has as its target Sphingosine kinase 1 (Homo sapiens) (UniProt Q9NYA1). The settings on record: at 1 µM.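 Note: mean SPHK1 inhibition value reported from the GSK PKIS kinase panel screen.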
Experiment [2] deals with T1, Sphingosine kinase 2 (Homo sapiens) (UniProt Q9NRA0).
T1 sequence (whole entry): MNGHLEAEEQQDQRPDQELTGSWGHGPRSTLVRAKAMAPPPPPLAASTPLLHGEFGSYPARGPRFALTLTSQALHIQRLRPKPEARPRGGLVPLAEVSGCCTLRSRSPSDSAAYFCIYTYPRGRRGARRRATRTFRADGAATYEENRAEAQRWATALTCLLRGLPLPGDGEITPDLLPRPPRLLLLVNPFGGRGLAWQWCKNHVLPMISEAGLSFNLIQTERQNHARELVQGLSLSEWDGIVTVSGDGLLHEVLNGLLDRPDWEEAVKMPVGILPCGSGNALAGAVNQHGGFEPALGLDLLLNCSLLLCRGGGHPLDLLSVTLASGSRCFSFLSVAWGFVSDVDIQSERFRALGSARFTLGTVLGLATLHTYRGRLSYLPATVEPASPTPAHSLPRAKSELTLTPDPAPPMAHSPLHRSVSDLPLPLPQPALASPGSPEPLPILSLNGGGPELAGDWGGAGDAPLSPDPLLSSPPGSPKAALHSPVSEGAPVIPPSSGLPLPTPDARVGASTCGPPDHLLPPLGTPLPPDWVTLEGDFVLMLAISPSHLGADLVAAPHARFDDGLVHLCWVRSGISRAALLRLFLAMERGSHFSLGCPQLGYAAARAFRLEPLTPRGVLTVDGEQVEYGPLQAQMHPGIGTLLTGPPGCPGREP
The settings on record: at 0.1 µM.

Experiment [3] deals with T1, Sphingosine kinase 2 (Homo sapiens). The settings on record: at 1 µM.
For experiment [4], the target named is Casein kinase II subunit alpha (Homo sapiens) (UniProt P68400). The settings on record: at 0.1 µM.
Sequence of Casein kinase II subunit alpha (Homo sapiens) (P68400 whole entry, looked up): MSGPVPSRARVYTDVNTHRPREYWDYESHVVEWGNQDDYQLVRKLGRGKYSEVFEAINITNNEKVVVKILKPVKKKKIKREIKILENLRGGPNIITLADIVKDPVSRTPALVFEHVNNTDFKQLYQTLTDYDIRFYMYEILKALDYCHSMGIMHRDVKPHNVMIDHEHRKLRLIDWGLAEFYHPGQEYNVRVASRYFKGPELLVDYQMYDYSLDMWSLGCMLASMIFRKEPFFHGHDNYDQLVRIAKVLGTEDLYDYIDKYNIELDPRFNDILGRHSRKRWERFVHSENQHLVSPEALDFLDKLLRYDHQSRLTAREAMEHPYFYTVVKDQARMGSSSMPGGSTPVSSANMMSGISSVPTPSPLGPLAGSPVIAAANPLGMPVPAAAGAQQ
Experiment [5] shares this target. The settings on record: at 1 µM.
Experiment [6] deals with T2, Inhibitor of nuclear factor kappa-B kinase subunit alpha (Homo sapiens) (UniProt O15111).
T2 sequence (whole entry): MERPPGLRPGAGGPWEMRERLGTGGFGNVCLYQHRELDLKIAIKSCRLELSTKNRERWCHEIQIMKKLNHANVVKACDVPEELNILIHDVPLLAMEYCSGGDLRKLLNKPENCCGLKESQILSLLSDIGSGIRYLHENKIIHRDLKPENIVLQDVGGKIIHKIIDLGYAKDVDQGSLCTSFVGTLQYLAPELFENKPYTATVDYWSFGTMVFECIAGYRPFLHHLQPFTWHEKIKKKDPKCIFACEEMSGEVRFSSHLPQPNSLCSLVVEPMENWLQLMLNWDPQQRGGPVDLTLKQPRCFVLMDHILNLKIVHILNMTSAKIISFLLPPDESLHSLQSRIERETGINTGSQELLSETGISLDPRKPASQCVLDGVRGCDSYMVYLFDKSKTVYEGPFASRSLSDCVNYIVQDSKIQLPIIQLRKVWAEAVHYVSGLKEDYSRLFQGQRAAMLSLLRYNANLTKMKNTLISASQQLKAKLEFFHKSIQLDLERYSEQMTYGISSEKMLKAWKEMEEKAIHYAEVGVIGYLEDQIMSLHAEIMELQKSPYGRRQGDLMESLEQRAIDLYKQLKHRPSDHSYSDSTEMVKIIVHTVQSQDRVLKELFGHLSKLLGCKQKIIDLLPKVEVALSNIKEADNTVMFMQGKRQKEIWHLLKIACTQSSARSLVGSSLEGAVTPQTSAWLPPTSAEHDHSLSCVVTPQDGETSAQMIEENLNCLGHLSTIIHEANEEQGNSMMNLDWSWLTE
The settings on record: at 0.1 µM.

The target of experiment [7] is T2, Inhibitor of nuclear factor kappa-B kinase subunit alpha (Homo sapiens). The settings on record: at 1 µM.
In experiment [8] the target is T3, Inhibitor of nuclear factor kappa-B kinase subunit beta (Homo sapiens) (UniProt O14920).
T3 sequence (whole entry): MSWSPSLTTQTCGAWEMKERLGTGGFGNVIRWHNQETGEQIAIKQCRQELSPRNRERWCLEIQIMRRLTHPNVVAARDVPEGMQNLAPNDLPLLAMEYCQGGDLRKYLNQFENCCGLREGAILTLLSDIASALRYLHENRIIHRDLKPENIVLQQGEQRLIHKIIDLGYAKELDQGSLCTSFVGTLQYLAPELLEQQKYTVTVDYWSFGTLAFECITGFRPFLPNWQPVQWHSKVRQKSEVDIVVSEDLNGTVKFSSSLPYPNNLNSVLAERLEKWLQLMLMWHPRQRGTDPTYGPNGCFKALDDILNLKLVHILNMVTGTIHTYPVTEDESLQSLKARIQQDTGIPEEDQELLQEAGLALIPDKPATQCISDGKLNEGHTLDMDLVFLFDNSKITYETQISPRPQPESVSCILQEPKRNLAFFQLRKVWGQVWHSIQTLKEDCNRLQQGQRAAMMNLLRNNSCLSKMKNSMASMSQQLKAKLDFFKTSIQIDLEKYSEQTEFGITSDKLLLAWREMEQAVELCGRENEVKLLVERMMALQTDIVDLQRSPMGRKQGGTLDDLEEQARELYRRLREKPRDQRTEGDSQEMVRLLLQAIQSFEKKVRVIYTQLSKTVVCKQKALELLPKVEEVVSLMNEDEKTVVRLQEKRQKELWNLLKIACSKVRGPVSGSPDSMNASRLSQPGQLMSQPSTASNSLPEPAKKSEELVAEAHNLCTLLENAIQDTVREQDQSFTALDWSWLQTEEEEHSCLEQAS
The settings on record: at 0.1 µM.

Experiment [9] concerns the target T3, Inhibitor of nuclear factor kappa-B kinase subunit beta (Homo sapiens). The settings on record: at 1 µM.
In experiment [10] the target is T4, Inhibitor of nuclear factor kappa-B kinase subunit epsilon (Homo sapiens) (UniProt Q14164).
T4 sequence (whole entry): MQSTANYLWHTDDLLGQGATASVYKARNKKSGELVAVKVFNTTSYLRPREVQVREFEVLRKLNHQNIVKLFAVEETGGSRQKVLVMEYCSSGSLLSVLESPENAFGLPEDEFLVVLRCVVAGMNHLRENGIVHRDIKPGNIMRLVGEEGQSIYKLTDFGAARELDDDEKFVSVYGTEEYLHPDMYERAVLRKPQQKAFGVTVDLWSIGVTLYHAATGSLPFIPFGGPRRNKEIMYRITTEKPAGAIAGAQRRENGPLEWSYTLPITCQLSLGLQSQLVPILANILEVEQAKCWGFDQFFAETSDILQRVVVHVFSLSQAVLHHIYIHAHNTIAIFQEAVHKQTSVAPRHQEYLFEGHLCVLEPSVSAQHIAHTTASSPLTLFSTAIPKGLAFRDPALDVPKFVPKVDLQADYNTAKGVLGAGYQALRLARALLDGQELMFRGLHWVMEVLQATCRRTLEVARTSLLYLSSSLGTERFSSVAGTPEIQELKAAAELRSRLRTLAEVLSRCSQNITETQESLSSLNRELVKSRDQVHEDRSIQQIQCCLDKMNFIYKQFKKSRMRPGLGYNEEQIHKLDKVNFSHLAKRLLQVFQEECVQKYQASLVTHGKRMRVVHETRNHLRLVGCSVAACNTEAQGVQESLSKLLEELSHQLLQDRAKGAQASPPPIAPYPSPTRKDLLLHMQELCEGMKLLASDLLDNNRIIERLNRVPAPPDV
The settings on record: at 0.1 µM.

In experiment [11] the target is T4, Inhibitor of nuclear factor kappa-B kinase subunit epsilon (Homo sapiens). The settings on record: at 1 µM.
The target in experiment [12] is T5, Serine/threonine-protein kinase Nek1 (Homo sapiens) (UniProt Q96PY6).
T5 sequence (whole entry): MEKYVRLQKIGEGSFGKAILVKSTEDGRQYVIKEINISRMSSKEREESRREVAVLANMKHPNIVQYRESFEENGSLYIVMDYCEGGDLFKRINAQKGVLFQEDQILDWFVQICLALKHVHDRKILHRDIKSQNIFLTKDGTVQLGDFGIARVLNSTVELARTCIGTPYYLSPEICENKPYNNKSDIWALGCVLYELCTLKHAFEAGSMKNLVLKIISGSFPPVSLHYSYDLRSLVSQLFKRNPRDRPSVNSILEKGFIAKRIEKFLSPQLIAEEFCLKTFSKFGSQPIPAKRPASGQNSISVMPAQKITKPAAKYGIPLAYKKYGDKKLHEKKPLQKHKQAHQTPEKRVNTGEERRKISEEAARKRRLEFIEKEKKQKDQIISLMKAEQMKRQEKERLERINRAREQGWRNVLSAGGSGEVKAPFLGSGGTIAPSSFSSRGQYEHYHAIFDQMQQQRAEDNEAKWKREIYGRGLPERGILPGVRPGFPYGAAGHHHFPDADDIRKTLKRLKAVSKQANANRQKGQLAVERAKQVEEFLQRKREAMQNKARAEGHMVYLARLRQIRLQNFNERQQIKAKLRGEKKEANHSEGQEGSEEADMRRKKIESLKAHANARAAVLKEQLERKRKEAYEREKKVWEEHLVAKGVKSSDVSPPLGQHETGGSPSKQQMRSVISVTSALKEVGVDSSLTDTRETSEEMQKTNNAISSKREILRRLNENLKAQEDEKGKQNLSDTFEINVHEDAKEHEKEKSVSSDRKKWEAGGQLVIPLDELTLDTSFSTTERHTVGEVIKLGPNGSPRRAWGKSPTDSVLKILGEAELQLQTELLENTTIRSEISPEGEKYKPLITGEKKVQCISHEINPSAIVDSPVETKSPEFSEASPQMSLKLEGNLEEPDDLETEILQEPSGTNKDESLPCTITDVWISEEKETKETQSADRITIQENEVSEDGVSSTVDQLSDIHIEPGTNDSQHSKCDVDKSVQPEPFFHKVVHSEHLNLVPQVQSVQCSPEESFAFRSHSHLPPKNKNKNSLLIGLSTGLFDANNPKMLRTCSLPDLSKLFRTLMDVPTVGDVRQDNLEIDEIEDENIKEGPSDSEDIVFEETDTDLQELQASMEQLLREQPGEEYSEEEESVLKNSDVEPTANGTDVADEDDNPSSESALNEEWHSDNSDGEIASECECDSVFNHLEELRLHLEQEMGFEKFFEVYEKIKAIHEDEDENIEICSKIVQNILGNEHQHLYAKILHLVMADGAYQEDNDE
The settings on record: at 0.1 µM.

Experiment [13] concerns the target T5, Serine/threonine-protein kinase Nek1 (Homo sapiens). The settings on record: at 1 µM.
The target in experiment [14] is T6, Serine/threonine-protein kinase Nek2 (Homo sapiens) (UniProt P51955).
T6 sequence (whole entry): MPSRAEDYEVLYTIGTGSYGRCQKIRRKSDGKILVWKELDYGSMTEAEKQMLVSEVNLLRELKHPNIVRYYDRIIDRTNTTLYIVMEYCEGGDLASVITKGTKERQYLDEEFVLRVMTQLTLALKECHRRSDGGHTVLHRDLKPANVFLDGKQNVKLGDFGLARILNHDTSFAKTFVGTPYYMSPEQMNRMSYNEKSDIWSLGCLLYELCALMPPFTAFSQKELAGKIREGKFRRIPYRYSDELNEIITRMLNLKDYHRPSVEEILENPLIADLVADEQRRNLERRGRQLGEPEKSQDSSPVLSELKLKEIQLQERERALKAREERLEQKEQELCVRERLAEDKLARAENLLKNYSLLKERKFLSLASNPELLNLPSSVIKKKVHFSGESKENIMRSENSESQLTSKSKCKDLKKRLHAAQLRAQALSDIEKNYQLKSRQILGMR
The settings on record: at 0.1 µM.

Experiment [15] concerns the target T6, Serine/threonine-protein kinase Nek2 (Homo sapiens). The settings on record: at 1 µM.
The target of experiment [16] is Serine/threonine-protein kinase Nek6 (Homo sapiens) (UniProt Q9HC98). The settings on record: at 0.1 µM.
Sequence of Serine/threonine-protein kinase Nek6 (Homo sapiens) (Q9HC98 whole entry): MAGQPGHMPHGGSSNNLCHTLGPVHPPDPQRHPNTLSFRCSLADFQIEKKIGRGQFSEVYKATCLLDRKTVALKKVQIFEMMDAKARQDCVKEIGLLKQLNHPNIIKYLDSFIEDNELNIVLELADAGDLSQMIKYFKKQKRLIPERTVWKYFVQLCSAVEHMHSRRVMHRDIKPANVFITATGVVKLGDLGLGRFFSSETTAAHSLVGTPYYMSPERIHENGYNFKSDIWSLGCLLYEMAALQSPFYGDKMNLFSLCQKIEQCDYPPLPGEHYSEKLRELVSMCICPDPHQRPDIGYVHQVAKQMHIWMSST
For experiment [17] the target is unchanged. The settings on record: at 1 µM.
Experiment [18] addresses Serine/threonine-protein kinase Nek7 (Homo sapiens) (UniProt Q8TDX7). The settings on record: at 0.1 µM.
Experiment [19] shares this target. The settings on record: at 1 µM.
For experiment [20], the target named is T7, Serine/threonine-protein kinase Nek9 (Homo sapiens) (UniProt Q8TD19).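 Note: reported value is the mean percent inhibition of NEK9.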
T7 sequence (whole entry): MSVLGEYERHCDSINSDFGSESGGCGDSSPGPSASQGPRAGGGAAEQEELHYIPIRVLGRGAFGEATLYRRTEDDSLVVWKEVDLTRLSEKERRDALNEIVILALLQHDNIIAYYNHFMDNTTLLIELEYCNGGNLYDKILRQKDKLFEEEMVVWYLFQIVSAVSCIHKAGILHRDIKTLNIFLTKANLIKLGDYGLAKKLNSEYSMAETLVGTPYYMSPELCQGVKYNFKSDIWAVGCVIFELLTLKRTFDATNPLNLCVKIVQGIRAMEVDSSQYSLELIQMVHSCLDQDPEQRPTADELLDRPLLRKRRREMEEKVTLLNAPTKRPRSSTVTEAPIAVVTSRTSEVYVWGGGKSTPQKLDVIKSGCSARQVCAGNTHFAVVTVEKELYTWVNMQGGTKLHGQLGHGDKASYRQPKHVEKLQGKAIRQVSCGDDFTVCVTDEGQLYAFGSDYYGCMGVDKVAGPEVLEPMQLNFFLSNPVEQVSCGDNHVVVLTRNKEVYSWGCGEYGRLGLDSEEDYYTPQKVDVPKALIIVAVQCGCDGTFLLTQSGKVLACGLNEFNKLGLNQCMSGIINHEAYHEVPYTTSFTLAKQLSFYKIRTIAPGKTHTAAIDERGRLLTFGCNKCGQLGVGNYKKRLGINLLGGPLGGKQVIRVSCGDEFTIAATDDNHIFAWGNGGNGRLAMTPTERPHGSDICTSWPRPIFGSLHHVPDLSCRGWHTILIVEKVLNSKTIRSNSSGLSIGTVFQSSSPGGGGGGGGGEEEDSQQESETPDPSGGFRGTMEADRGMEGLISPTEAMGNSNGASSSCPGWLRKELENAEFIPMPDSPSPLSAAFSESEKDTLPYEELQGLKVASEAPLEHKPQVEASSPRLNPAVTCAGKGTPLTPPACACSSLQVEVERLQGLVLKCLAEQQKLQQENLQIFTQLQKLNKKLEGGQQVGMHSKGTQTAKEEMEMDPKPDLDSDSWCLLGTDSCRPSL
The settings on record: at 0.1 µM.

Each structure is given as a SMILES string.

For orientation: inhibition means the relative decrease from the control value, in per cent.

Sequence of Serine/threonine-protein kinase Nek7 (Homo sapiens) (Q8TDX7 whole entry, looked up): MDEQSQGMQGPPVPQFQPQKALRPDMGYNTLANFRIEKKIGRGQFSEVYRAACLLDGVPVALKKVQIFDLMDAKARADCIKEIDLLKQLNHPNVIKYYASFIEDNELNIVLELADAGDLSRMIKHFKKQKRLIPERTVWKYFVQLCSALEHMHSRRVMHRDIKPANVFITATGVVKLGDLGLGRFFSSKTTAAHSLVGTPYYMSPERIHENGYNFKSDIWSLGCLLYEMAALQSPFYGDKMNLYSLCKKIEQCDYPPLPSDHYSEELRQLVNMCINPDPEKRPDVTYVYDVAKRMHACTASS
Sequence of Sphingosine kinase 1 (Homo sapiens) (Q9NYA1 whole entry): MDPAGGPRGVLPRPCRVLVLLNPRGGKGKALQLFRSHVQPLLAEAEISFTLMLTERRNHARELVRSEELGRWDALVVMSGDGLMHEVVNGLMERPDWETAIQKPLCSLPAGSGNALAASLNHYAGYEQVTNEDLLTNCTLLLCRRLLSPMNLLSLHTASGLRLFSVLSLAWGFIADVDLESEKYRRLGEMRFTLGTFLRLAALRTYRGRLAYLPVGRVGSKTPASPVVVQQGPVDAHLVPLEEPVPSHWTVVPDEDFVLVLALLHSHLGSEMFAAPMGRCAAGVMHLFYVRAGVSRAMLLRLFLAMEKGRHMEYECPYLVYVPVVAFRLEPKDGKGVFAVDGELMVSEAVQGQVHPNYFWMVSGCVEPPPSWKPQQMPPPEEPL

On to `CCN(CC)S(=O)(=O)c1ccc(OC)c(Nc2ncc(-c3ccccc3)o2)c1`, for which the inhibition in experiment [1] is -3.4%; in experiment [2] it was -1.48%; in [3], 0.49%; in [4], 2.99%; in experiment [5], 15.1%; in experiment [6] it was 3.54%. The inhibition is -6.23% in experiment [7]; 0.24% in experiment [8]; -0.16% in experiment [9]; 2.98% in [10]; 1.73% in [11]; -0.43% in [12]. The inhibition in [13] is 1.95%; in experiment [14], 0.46%; in [15], -0.71%; in experiment [16], 1.9%; in experiment [17] it was 1.12%; in experiment [18], -0.6%. Besides, the inhibition was -0.03% in [19] and 2.38% in experiment [20].

Source of the values: ChEMBL document CHEMBL1961873, “Compounds: GSK PKIS; Assays: Nanosyn kinase panel” (2012).
